The source of these data is PubChem BioAssay AID1259318 (Sanford-Burnham Center for Chemical Genomics, 2017).

Structures are written as SMILES. Out of some 370,000 compounds screened, about 3,000 (0.81%) were called active.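 How the source made its calls: active means activity above about 14% (limit read from the data; passing the limit was not always enough); inactive means the rest.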 The full list was thinned out, with actives kept by preference.

Chain of Nuclear receptor subfamily 1 group D member 1 (Homo sapiens) (P20393 whole entry, looked up): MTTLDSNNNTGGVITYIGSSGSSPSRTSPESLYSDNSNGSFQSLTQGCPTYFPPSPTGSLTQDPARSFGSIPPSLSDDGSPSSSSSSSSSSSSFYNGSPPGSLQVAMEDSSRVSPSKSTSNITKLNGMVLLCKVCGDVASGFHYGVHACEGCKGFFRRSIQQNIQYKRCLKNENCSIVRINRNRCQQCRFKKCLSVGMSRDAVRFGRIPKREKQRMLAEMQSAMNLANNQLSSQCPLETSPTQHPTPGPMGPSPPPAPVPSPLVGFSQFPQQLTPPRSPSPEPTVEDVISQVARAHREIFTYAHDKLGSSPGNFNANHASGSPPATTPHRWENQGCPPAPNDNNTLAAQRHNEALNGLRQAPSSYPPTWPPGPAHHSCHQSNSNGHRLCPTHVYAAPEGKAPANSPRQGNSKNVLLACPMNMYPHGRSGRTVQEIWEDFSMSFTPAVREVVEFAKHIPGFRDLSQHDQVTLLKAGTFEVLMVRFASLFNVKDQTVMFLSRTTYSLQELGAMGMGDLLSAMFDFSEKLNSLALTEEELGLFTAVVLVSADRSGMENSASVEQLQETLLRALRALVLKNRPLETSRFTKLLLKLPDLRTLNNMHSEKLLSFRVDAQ

This test addresses Nuclear receptor subfamily 1 group D member 1 (Homo sapiens) (UniProt P20393). Briefly: modulators of Rev-erb alpha DNA binding, primary screen, biochemical, FITC-DNA, fluorescence polarization, uHTS (AID 1259318).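 Further: 0% = DMSO wells with 35 nM protein and 100% = DMSO wells with 750 nM protein.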 The settings on record: Rev-erbα–FITC-DNA binding, 90 min, at 10 µM, active compounds read high.
Regarding `CCSC1=NCCN1S(=O)(=O)c1ccc(F)cc1`, the activity is 8.78% (inactive). Next, `CN1C(=O)c2ccc(NC(=O)c3c(F)c(F)c(F)c(F)c3F)cc2C1=O`: -2.78% (inactive). Next, `O=C(O)CCC(=O)O`: -4.29% (inactive); `Cc1cc(C)c2nc(SCC(=O)N(C)C3CCS(=O)(=O)C3)cc(C)c2c1` (centres undefined): 64% (active); `CCc1c(-c2ccccc2)nc(N)c(C#N)c1-c1cccs1`: 12% (inactive).

For `Cc1ccc2nc(SCc3nnc(-c4ccccc4[N+](=O)[O-])o3)c(C#N)cc2c1`, the activity is -0.86% (inactive). The figure for `Cc1ccc2c(C)c(C(=O)N3CCC(N4CCC(C(=O)NC5CC5)CC4)CC3)oc2c1` is 5.47% (inactive). Regarding `COc1ccc(C(=O)CSc2nnnn2C)c(OC)c1`, the activity is 1.25% (inactive).

Turning to `Cc1cc(C(=O)OCC(=O)Nc2ccc(F)c(F)c2)c(C)o1`, the activity is 4.64% (inactive). The figure for `COc1cc(NS(=O)(=O)c2ccc(NC(=O)c3ccc(S(=O)(=O)N4CCCCC4)cc3)cc2)ncn1` is -7.53% (inactive); for `COCc1cc(C)nc(SCC(=O)Nc2cccc(C)c2)c1C#N` it is 20.6% (active); for `Cc1sc2ncn(CC(=O)NCCCC(=O)N3CCN(c4ccccc4F)CC3)c(=O)c2c1C` it is -0.15% (inactive). The figure for `Cn1c(-c2sccc2OCc2cccc(C(F)(F)F)c2)n[nH]c1=S` is -0.5% (inactive); for `O=S(=O)(c1ccc(Br)cc1)c1nc(-c2ccccc2)oc1NCc1cccnc1` it is 27.6% (active); for `CC(=O)C1(C)N(O)C(C)(C)C(c2cccs2)=[N+]1[O-]` (centres undefined) it is -3.38% (inactive). As to `O=C(CCn1c(SCC(=O)c2ccccc2)nc2ccccc2c1=O)NCc1ccc(F)cc1`, the activity is 26.1% (active). The figure for `N#C/C(=C\c1cccnc1)C(=O)Nc1ccc(SC(F)F)cc1` is -6.19% (inactive); for `CCOc1cc(-c2conc2N)cc(OCC)c1OCC` it is -2.64% (inactive).

Regarding `CCOC(=O)CSc1nc2ccc(C)cc2n2cnnc12`, the activity is 1.03% (inactive). The figure for `COCCCNc1nc2c(-c3cccc(C(F)(F)F)c3)nnn2c2ccccc12` is 15.6% (inactive); for `COc1ccc(Cl)cc1NC(=O)C1CC(=O)N(c2ccc(F)cc2)C1` (centres undefined) it is -2.88% (inactive). Next, `O=S(=O)(c1ccccc1)c1nc(-c2ccccc2F)oc1NCc1cccnc1`: -3.4% (inactive); `CC1(C)C(C=C(Cl)Cl)C1C(=O)N(Cc1ccc(Cl)cc1)C1CCS(=O)(=O)C1` (centres undefined): 2.8% (inactive); `COc1ccc(-n2c(COc3ccc(C)cc3)nnc2SCC(=O)Nc2ccc(Oc3ccccc3)cc2)cc1`: -3.25% (inactive).

For `COCCN1CCn2c(nc3cc(NS(C)(=O)=O)ccc32)C1`, the activity was -3.86% (inactive). For the compound `COc1ccc(N2CCN(CCNS(=O)(=O)c3ccc(C(C)(C)C)cc3)CC2)cc1`, the activity is 5.09% (inactive). Next, `COc1ccc(S(=O)(=O)N2CCN(c3cnccn3)CC2)cc1`: 0.63% (inactive); `CCCS(=O)(=O)NC(=O)C1(C)CCCN(C(=O)c2cccs2)C1` (centres undefined): -2.98% (inactive). The figure for `COC(=O)C[C@H]1C[C@@H]2c3cc(N(C)C)ccc3O[C@@H]2[C@H](CO)O1` is 7.34% (inactive); for `COc1ccc(CN2C/C(=C/c3ccccc3)N3C(=O)C[C@@H](c4ccccc4)N=C23)c(OC)c1` it is -2.77% (inactive).

`CCC(C)[C@H]1O[C@]2(CC[C@@H]1C)C[C@@H]1C[C@@H](C/C=C(\C)[C@@H](O[C@@H]3C[C@H](OC)[C@H](O[C@H]4C[C@H](OC)[C@@H](O)[C@H](C)O4)[C@H](C)O3)[C@@H](C)/C=C/C=C3\CO[C@@H]4[C@H](O)C(C)=C[C@@H](C(=O)O1)[C@]34O)O2` (some centres undefined): the activity is 6.63% (inactive). Consider `CCCOc1ccc(Oc2c(Cl)cnn(Cc3cccc4ccccc34)c2=O)cc1`, for which the activity is -0.89% (inactive). The figure for `COc1ccc(-c2nn(C)c(=O)c3ccccc23)cc1CNC(=O)C1CCCCC1` is -3.48% (inactive).

As for `C=CCN(N=Nc1cccc([N+](=O)[O-])c1)c1cccc([N+](=O)[O-])c1`, the activity was 9.23% (inactive). Next, `CCCn1c(O)c(CN2CCCC(C)C2)c(C)c(C#N)c1=O` (centres undefined): 8.88% (inactive); `CC(=O)c1c(N2CCOCC2)nc(=S)n(Cc2ccccc2)c1C`: -2.43% (inactive). Next, `CCOC(=O)c1[nH]c2ccc(C)cc2c1N=C(C)N(C)C`: 0.97% (inactive); `CCOC(=O)c1ccc(NC(=S)Nc2cc(C)cc(C)n2)cc1`: 25.7% (active); `COc1cc(NC(=O)c2ccccc2NS(=O)(=O)c2ccc(Cl)s2)cc(OC)c1`: 0.46% (inactive). Take `O=C(Cn1c(=O)sc2ccccc21)Nc1ccc2c(c1)OCCO2`: the activity was 2.42% (inactive). Next, `Cc1noc(C)c1CCC(=O)O`: 4.26% (inactive); `CC(=O)OCC(=O)[C@@]1(O)CCC2C3CCC4=CC(=O)C=C[C@]4(C)[C@@]3(F)[C@@H](O)C[C@@]21C` (some centres undefined): -0.05% (inactive); `C=CCNC(=O)CC12CC3CC(C1)CC(CC(=O)NCC=C)(C3)C2`: 27.5% (active). Turning to `Cc1ccc2c(cnn2C(=O)CCC(=O)NC2CCCC2)c1`, the activity is 8.51% (inactive). The figure for `Cc1cc(NC(=O)CSc2nnc(-c3ccc(Cl)s3)o2)no1` is 6.3% (inactive); for `COc1ccc(CCNC(=O)CSc2nc(-c3ccc(OC)c(OC)c3)ccc2C#N)cc1` it is 56% (active). Consider `Cc1cccc([C@@H]2[C@@H]3C(=O)N(C)C(=O)[C@@H]3[C@@H]3C(=O)Nc4ccccc4C(=O)N23)c1`, for which the activity was 1.77% (inactive). `Cc1cc(Br)ccc1NC(=O)c1cnc(N2CCN(c3ccccn3)CC2)c2ccccc12`: the activity was 0.52% (inactive). Next, `COc1ccc(C)cc1Nc1nc(C)nc2c1oc1ccccc12`: 53.9% (active); `COC(=O)Cn1c2ccc(C)cc2c2nc(C)sc21`: 5.92% (inactive); `N#C/C(C(=O)N1CCOCC1)=C1/SC(Cc2ccc(F)cc2)C(=O)N1c1ccccc1` (centres undefined): 5.35% (inactive). Next, `COc1ccc(C(=O)CSc2nccc(=O)[nH]2)cc1`: 2.06% (inactive); `Nn1c(SCC(=O)Nc2cccc3ccccc23)nnc1-c1cc(-c2ccc(F)cc2)n[nH]1`: 0.84% (inactive). The figure for `COc1nc(-c2ccc(Cl)cc2)ccc1-c1noc(-c2cccs2)n1` is 56.6% (active). On to `Cc1nnc(OCC(=O)NCCC2=CCCCC2)c2ccccc12`, for which the activity was -2.75% (inactive). The figure for `Cc1cccc(N(CC(=O)Nc2ccc(-c3nc4ccc(C)cc4s3)cc2)S(C)(=O)=O)c1` is 35.6% (active); for `COCCn1c(=NC(=O)c2ccccc2[N+](=O)[O-])sc2cc(S(C)(=O)=O)ccc21` it is 3.08% (inactive). Next, `COC(=O)Nc1ccc(S(=O)(=O)N(C)CC(F)(F)C(F)F)cc1`: 3.77% (inactive). The figure for `O=C(/C=C/c1ccc(Cl)cc1)Nc1ccc(Br)cn1` is -0.31% (inactive). As to `Cc1cc(NC(=O)CSc2nc(C(C)C)nc3sc4c(c23)CCC(C)C4)no1` (centres undefined), the activity is 58.2% (active). Next, `CCC(=O)Nc1ccc2c(c1)C(=O)N(C)[C@@H]1CC[C@@H](CC(=O)NCCc3ccccc3)O[C@H]1CO2`: 15.2% (inactive); `C=CCN(Cc1ccc2c(c1)OCO2)C(C#CC1CC1)C(C)(C)C` (centres undefined): 0.61% (inactive); `COc1ccc(-c2nnc3n2CCCCC3)cc1`: -6.25% (inactive). As for `Cc1cc(C(C)(C)C)n2nc(C)c(-c3ccccc3)c2n1`, the activity was 31.7% (active).

As to `CCOC(=O)c1sc(NC(=O)CCN2CCOCC2)c(C(=O)OCC)c1C`, the activity was 30.6% (active). The figure for `CC(O)COc1ccccc1` (centres undefined) is -2.15% (inactive).

Regarding `O=C(OCc1ccccc1)c1ccc(O)cc1`, the activity was -3.01% (inactive). The figure for `COc1cc2c(cc1OC)[C@@H](Cc1cc(OC)c(OC)c(OC)c1)[N+](C)(CCCOC(=O)CC/C=C/CCC(=O)OCCC[N+]1(C)CCc3cc(OC)c(OC)cc3[C@H]1Cc1cc(OC)c(OC)c(OC)c1)CC2` (some centres undefined) is 4.74% (inactive). The figure for `CCCCNC(=O)CSc1nccn1Cc1ccccc1` is -5.53% (inactive); for `C[C@@H]1CN([C@@H](C)CO)C(=O)c2cccc(NC(=O)Nc3cccc4ccccc34)c2O[C@H]1CN(C)S(=O)(=O)c1ccccc1F` it is -2.31% (inactive). Turning to `CCC(C)NC(=O)c1cc(Cl)ccc1OC` (centres undefined), the activity is -0.16% (inactive). The figure for `CC1CC2C3CCC4=CC(=O)C=C[C@]4(C)[C@@]3(F)[C@@H](O)C[C@]2(C)[C@@]1(O)C(=O)CO` (some centres undefined) is 0.08% (inactive). Next, `CCOc1cccc(NC(=O)Cn2nc(-c3ccc4c(c3)OCCO4)ccc2=O)c1`: 52.4% (active). The figure for `CCC[C@H]1C(=O)CC[C@@]23CCCN2C(=O)CCC[C@@H]13` is -1.54% (inactive); for `CCCn1c(SCC(=O)Nc2cccc(C(=O)OCC)c2)nnc1-c1ccoc1C` it is -3.66% (inactive); for `CCOc1ccc(-n2c(SCC(=O)Nc3cc(C)c(NC(=O)c4ccccc4)cc3OC)nnc2-c2cccc(Cl)c2)cc1` it is -3.54% (inactive).

As to `CCCCCCCCCCCCCCCC(=O)O[C@@H]1[C@@H](O)[C@@H](O)C([C@H](NC(=O)[C@@H]2C[C@@H](CCC)CN2C)[C@H](C)Cl)O[C@@H]1SC` (some centres undefined), the activity was -0.49% (inactive). In the case of `Cc1ccc(C(=O)C2CCN(CC(=O)NCCC(C)C)CC2)cc1`, the activity was -0.72% (inactive). As for `CN(C(=O)COC(=O)Cn1cnc2c1c(=O)n(C)c(=O)n2C)C1(C#N)CCCCC1`, the activity was 0.32% (inactive). The figure for `NC1=NC(c2ccc([N+](=O)[O-])cc2)N(c2ccc(F)cc2)C(N)=N1` (centres undefined) is 5.54% (inactive); for `O=C(CSc1nnc(-c2cccc(Cl)c2)n1Cc1ccco1)Nc1ccc(OCc2ccccc2)cc1` it is 4.77% (inactive).

`CCCn1c(N)c(C(=O)CSc2nc3ccccc3c(=O)n2-c2ccc(OC)cc2)c(=O)[nH]c1=O`: the activity is -7.88% (inactive). The figure for `COc1cccc(CN(C)CC(=O)NCc2ccccc2Cl)c1OC` is -3.26% (inactive); for `Cc1cc(NC(=O)CSc2nc3cc(Cl)ccc3c(=O)n2Cc2ccco2)no1` it is 20.1% (active).
